What was measured:
Assay in all cases: DAPPL (digital affinity profiling via proximity ligation, sequencing); 10 mM Tris-HCl pH 7.5, 50 mM NaCl, 1 mM DTT, 4% glycerol, room temperature, 30 min; GST-TFs on glutathione beads, 16-mer random dsDNA library, 0.1% formaldehyde crosslink after washing; high values mean tight binding
Conditions in all cases: protein: recombinant; tags: N-terminal GST; dsDNA, one strand shown
FLI1 = molecular target: T1, FLI1 (Homo sapiens, UniProt Q01543 1-452)
T1 sequence: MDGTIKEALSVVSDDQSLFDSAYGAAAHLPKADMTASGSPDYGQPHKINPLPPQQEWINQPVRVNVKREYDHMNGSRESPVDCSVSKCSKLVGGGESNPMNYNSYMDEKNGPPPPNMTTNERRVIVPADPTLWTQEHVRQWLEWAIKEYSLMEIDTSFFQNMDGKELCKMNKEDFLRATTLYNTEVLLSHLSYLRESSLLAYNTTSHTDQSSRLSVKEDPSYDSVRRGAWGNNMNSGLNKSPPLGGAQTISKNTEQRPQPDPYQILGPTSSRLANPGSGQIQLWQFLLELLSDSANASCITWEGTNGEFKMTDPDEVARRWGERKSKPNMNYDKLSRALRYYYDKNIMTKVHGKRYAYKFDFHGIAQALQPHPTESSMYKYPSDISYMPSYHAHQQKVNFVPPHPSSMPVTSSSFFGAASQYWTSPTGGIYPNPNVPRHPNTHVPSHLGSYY
Procedure, shortened: (§1)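 In yeast, human transcription factors were expressed with a GST fusion, then pulled down on glutathione beads and given DNA barcodes. Pooled with a tag-only sample, they were exposed to 200 nmole of a 16-mer random double-stranded DNA library (Tris/NaCl/DTT/glycerol buffer, room temperature, 30 min), washed, crosslinked with 0.1% formaldehyde, proximity-ligated using BsaI/T4 ligase for 1 h at 37 °C, PCR-amplified and read on an Illumina NextSeq500. Each hexamer's frequency of reads for a factor, divided by the matching frequency for the tag-only sample, gives the binding signal.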

ELK1 = molecular target: T2, ELK1 (Homo sapiens, UniProt P19419 1-428)
T2 sequence: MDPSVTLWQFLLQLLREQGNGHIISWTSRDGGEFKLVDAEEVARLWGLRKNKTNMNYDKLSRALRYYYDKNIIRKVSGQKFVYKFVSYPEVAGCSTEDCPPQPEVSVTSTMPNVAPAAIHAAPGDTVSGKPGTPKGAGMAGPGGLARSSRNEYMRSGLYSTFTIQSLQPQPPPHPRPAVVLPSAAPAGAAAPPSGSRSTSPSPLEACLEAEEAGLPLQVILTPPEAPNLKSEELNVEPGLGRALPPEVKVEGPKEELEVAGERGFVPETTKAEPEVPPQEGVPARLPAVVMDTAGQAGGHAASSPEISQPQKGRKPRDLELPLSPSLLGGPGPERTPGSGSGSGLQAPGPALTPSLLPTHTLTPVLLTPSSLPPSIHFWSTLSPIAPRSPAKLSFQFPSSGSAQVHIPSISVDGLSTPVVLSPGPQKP
Procedure, shortened: as §1

GABPA = molecular target: T3, GABPA (Homo sapiens, UniProt Q06546 1-454)
T3 sequence: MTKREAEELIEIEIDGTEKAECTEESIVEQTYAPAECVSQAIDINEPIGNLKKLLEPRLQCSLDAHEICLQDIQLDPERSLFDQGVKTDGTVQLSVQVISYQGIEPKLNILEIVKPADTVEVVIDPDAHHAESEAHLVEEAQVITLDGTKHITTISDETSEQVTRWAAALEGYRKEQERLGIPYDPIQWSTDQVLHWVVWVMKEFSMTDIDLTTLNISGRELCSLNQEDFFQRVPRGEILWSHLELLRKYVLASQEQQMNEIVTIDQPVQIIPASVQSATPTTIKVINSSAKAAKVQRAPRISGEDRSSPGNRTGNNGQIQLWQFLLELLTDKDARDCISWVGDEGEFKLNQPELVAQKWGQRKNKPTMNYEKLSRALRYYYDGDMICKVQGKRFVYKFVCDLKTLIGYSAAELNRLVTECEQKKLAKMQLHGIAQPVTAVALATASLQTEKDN
Procedure, shortened: as §1

ERG = molecular target: T4, ERG (Homo sapiens, UniProt P11308 1-479)
T4 sequence: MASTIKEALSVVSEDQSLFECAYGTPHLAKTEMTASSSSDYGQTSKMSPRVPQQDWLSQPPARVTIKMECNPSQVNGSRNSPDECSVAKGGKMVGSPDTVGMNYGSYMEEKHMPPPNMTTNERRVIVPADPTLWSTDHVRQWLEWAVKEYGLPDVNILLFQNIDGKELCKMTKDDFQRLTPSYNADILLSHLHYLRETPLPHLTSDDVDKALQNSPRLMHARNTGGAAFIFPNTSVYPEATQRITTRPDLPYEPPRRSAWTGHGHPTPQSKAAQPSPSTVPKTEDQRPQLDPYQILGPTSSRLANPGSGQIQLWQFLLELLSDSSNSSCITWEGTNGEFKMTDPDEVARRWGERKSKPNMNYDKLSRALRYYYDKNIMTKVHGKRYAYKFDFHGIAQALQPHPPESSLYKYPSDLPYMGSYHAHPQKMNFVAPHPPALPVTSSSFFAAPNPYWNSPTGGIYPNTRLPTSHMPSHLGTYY
Procedure, shortened: as §1

ELF1 = ELF1 (Homo sapiens, UniProt P32519 1-619)
Sequence of ELF1 (P32519 whole entry): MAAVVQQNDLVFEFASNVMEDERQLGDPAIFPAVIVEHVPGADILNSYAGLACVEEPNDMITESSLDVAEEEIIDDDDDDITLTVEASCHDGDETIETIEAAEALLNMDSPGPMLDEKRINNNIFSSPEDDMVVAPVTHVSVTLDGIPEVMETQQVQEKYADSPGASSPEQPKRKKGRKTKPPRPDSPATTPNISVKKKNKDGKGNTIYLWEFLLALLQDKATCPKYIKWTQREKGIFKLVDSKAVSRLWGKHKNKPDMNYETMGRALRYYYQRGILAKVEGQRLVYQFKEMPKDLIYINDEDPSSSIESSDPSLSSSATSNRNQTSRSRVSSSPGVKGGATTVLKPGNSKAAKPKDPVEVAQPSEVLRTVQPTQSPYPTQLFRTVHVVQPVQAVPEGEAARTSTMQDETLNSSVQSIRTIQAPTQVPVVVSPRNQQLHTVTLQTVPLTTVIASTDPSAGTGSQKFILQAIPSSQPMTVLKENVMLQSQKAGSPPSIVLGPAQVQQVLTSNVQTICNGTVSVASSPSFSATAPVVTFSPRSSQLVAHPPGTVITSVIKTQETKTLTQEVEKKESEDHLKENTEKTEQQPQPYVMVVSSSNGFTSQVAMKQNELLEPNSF
Procedure, shortened: as §1

EHF = molecular target: T5, EHF (Homo sapiens, UniProt Q9NZC4 1-300)
T5 sequence: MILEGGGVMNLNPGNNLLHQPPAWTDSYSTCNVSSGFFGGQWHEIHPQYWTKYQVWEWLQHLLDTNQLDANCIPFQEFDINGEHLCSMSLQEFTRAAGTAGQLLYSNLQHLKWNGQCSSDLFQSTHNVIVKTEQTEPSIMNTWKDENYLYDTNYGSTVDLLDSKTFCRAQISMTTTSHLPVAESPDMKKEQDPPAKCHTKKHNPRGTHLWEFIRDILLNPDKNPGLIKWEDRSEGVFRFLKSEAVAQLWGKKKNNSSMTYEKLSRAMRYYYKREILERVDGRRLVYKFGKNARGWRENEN
Procedure, shortened: as §1

SPI1 = SPI1 (Homo sapiens, UniProt P17947 1-270)
Procedure, shortened: as §1

SPIB = SPIB (Homo sapiens, UniProt Q01892 1-262)
Sequence of SPIB (Q01892 whole entry): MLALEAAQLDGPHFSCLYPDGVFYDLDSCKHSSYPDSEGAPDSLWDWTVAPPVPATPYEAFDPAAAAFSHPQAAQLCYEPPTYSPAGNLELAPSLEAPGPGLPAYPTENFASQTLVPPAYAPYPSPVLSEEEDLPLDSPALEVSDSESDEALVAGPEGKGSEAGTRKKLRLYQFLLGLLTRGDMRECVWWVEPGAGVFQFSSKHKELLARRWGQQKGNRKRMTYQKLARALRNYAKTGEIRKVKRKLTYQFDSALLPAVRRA
Procedure, shortened: as §1

ELK3 = molecular target: T6, ELK3 (Homo sapiens, UniProt P41970 1-407)
T6 sequence: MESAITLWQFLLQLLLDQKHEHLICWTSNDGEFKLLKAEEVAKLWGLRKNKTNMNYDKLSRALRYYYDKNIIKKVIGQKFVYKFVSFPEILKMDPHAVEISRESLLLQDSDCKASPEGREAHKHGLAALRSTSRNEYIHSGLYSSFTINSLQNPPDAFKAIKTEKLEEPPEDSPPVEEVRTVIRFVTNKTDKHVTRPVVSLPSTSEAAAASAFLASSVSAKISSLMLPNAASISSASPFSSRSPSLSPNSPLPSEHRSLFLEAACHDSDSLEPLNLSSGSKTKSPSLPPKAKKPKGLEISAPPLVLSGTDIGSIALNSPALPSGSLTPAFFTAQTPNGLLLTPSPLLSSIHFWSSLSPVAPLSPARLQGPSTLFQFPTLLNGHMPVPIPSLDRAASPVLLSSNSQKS
Procedure, shortened: as §1

## GCTAAT
FLI1
  binding signal: 1.14 fold enrichment (6-mer frequency, TF over GST control)
ELK1
  binding signal: 1.18 fold enrichment (6-mer frequency, TF over GST control)
GABPA
  binding signal: 1.17 fold enrichment (6-mer frequency, TF over GST control)
ERG
  binding signal: 1.13 fold enrichment (6-mer frequency, TF over GST control)
ELF1
  binding signal: 1.16 fold enrichment (6-mer frequency, TF over GST control)
EHF
  binding signal: 1.17 fold enrichment (6-mer frequency, TF over GST control)
SPI1
  binding signal: 1.13 fold enrichment (6-mer frequency, TF over GST control)
SPIB
  binding signal: 1.17 fold enrichment (6-mer frequency, TF over GST control)
ELK3
  binding signal: 1.2 fold enrichment (6-mer frequency, TF over GST control)

Source: paper PMC7862700, “An all-to-all approach to the identification of sequence-specific readers for epigenetic DNA modifications on cytosine”
